Compound activity (PubChem BioAssay)
D3 antag: blocks the human D3 dopamine receptor; D3R cells, DiscoveRx beta-arrestin luminescence, antagonist mode; hits give low values; max response, negative = inhibition, %; hit rate 2.5% among 360,000; AID 652054; in the data active means max response below about -50%; inconclusive means no clear call, values can overlap the other calls
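Cells expressing the human receptor were seeded at 1500 cells/well, incubated overnight at 37 degrees C in 5% CO2, then exposed to library compounds with dopamine controls for 90 minutes at 37 degrees C before luminescent detection.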
RGS4 inhibitor: inhibitors of human regulator of G protein signaling 4 | Potency, µM (series often up to 114 µM), most hits filed as inhibitors | Transcreener GDP fluorescence polarization, RGS4-accelerated GTP hydrolysis | P49798 | hit rate 0.039% among 390,000; further: nearly all actives have a fitted effect of over 75% in size
Target sequence (P49798 whole entry, looked up): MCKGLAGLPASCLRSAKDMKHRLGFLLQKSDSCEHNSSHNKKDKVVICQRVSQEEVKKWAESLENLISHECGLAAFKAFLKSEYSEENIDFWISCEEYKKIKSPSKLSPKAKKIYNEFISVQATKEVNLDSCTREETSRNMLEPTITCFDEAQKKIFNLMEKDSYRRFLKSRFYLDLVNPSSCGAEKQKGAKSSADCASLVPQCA
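MLSMR compounds (23 nl, pin-transferred) preincubated 10 min at room temperature with a 500nM (2x) first reagent, then RGS4 at 900nM (2x) plus Transcreener GDP mix added; fluorescence polarization (620/688 nm) read before and after 90 min at 30 °C.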
PTHR1 ag: agonists of human PTHR1 parathyroid hormone receptor; Q03431; HEK293 GP2 PTHR1 cells, GloSensor cAMP luminescence, 1 h; Potency, µM (doses to about 115 µM), hits mostly activators; hit rate 0.075% among 410,000; AID 743266; further: nearly all actives have a fitted effect of over 55% in size
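HEK-293-derived GP2 cells expressing PTHR1 and a GloSensor cAMP reporter, 3,000/well, plated overnight, given luciferin plus IBMX (each 0.5 mM as added) for 1 h at 37 °C, then compound for 1 h at 37 °C. Luminescence was read after 15 min at room temperature.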
BRCA1 expr act: BRCA1 expression activation | hit rate 1.1% among 380,000 | MCF7-BRCA1-FFLuc reporter, luminescence, 48 h; response scale: scaled: vehicle 0%, 10 µM genistein 100% | Potency, µM (top dose mostly 46.1 µM), hits mostly activators | AID 624202; further: nearly all actives have a fitted effect of over 80% in size
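MCF7 cells carrying a BRCA1-firefly luciferase reporter (2000 cells/well, phenol-red free MEM) were attached for 2 h at 37 °C, then given compounds for 48 h. Luminescence was read 15 min after luciferase reagent; activity normalized to genistein (10 microM) and DMSO.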
DRD3 agonist: D3 dopamine receptor (human) agonism | P35462 | D3R DiscoveRx beta-arrestin cells, luminescence, 90 min | max activation, % | hit rate 0.58% among 410,000; in the data active means max activation above about 30%
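Agonist mode: compounds and dopamine controls were applied to plated cells for 90 min at 37 degrees C after an overnight attachment at 1500 cells/well. Luminescent read-out followed 30 - 60 minutes at room temperature with DiscoveRx detection reagent.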
B2AR arrestin: recruits beta-arrestin to the human beta2-adrenergic receptor | hit rate 0.02% among 330,000 | beta-arrestin recruitment to beta2AR, cell-based reporter | P07550 | Potency, µM (series often up to 46.1 µM), usual class: activators; further: nearly all actives have a fitted effect of over 65% in size
Target sequence (P07550 whole entry, looked up): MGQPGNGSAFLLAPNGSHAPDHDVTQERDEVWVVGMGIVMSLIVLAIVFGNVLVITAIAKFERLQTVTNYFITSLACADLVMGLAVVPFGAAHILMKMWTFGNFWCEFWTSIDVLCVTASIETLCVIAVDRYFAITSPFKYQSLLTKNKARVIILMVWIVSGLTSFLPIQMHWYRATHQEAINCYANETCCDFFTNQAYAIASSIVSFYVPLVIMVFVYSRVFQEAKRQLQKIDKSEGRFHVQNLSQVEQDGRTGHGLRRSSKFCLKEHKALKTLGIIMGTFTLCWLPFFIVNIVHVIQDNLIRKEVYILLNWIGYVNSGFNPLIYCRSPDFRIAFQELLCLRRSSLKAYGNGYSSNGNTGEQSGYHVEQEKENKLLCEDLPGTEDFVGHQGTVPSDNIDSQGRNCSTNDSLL
A number is an active result; 0 = inactive; ? = inconclusive; - = no result given; [ ] = remark or other dose. Compounds with a hit are over-represented: about 3.7% of the library has one in this group of screens. Unless noted, the call rests on the fitted dose curve; in most records, active means well fitted curve in the direction sought with a large enough effect; inconclusive means small, poorly fitted or top-dose-only effect, or another doubt; inactive means no such curve, though single readings can be large; an effect the other way counts as inactive or inconclusive.

SMILES	D3 antag	RGS4 inhibitor	PTHR1 ag	BRCA1 expr act	DRD3 agonist	B2AR arrestin
COc1ccc(-c2cc(C(=O)NC(Cc3cc4ccccc4[nH]3)C(=O)O)c(C)o2)cc1OC (stereo unspecified)	0	?	0	0	36.4	0
COc1ccc(OCC(O)CN2CCN(c3ncccn3)CC2)cc1 (stereo unspecified)	?	0	0	0	31.0	0
COc1cccc2c1Oc1ncccc1N(c1ccc(C(=O)NCc3ccccc3C)s1)C2	-	0	0	-	0	-
CCOC(=O)C1(C)CCCN(C(=O)c2ccc(F)cc2Cl)C1 (stereo unspecified)	0	-	0	0	0	-
C[C@H](CO)N1C[C@H](C)[C@@H](CN(C)C(=O)Nc2ccc(C(F)(F)F)cc2)Oc2ccc(NS(=O)(=O)c3ccccc3)cc2C1=O	0	0	0	0	31	0
CCOC(=O)C1CCN(C(=O)Nc2ccc(OC(F)(F)F)cc2)CC1	0	0	0	12.6µM	0	0
CC(C)CNC(=O)C1(C)CCCN1C(=O)c1cncc(Br)c1 (stereo unspecified)	0	-	0	0	0	-
O=C1NC(Cc2ccc(O)cc2)c2nc3ccccc3c(=O)n2-c2ncccc21 (stereo unspecified)	0	-	0	0	0	-
O=C(O)c1ccnc2c(O)cccc12	-	-	-	-	-	0
O=C(CCN1CCC(c2ccccc2)C1)c1cccs1 (stereo unspecified)	-66.2	0	?	0	0	0
CCCCCCn1cc(CN2CC(N3CCN(CCN(C)C)CC3)CS2(=O)=O)nn1 (stereo unspecified)	0	-	0	0	0	-
COc1cc(/C=N/N=C2/NC(=O)C(CC(=O)O)S2)ccc1OCc1ccc(Cl)cc1 (stereo unspecified)	0	0	0	3.98µM	0	0
COc1ccc(F)cc1S(=O)(=O)N1CCN(C(=O)c2ccco2)CC1	0	0	0	0	0	0
CCc1ccc(NC(=S)N2CCCC2)cc1	0	0	0	?	0	0
O=C(c1cccs1)N1CCn2c1nc1ccccc12	0	0	0	2.8µM	0	0
O=C(CSc1nnc2ccccn12)N1CCc2ccccc2C1	0	0	0	?	0	0
Cc1cccc(C)c1NC(=O)C(c1ccncc1)n1c(=O)c(-c2cc3ccccc3[nH]2)nc2ccccc21 (stereo unspecified)	0	-	0	-	0	-
COc1cc(N=c2ssnc2Cl)cc(OC)c1	-71	?	0	0	0	0
CCOC(=O)Cc1ccc2sc(-c3ccccc3)nc2c1	0	0	0	4.5µM	0	0
CCOC(=O)[C@H](CCc1ccccc1)N[C@@H](C)C(=O)N1[C@H](C(=O)O)C[C@@H]2CCC[C@@H]21	0	0	0	0	0	-
Cc1nnc2n(Cc3ccccc3)c(=O)c3c4c(sc3n12)COC(C(C)C)C4 (stereo unspecified)	0	0	0	0	0	0
COc1ccc(-c2cc(C(=O)N/N=C/c3cc(OC)c(OC)cc3OC)c3ccccc3n2)cc1	0	0	0	0	0	-
CC(=O)Nc1ccc(S(=O)(=O)N2CCN=C2SCc2ccc([N+](=O)[O-])cc2)cc1	0	0	0	0	0	0
O=C(c1ccccc1F)N1CCN(Cc2ccc3c(c2)OCO3)CC1	-67	0	0	0	0	0
COc1ncnc2c1sc1nc(-c3ccccc3)c3c(c12)CCCC3	0	0	0	0	37.4	0
SMILES	D3 antag	RGS4 inhibitor	PTHR1 ag	BRCA1 expr act	DRD3 agonist	B2AR arrestin
Cc1ccc(NC(=O)CSc2nnc(-c3ccncc3)n2N)cc1C	-70	0	0	0	0	0
COc1ccc(C2C(C#N)=C(N)N(c3sc4c(c3C#N)CCCC4)C3=C2C(=O)CC(C)(C)C3)cc1 (stereo unspecified)	0	0	0	0	0	0
Cc1ccc(SCn2nnc3ccccc3c2=O)c(C)c1	0	0	0	13µM	0	0
FC(F)(F)c1cnc(NNC(=S)Nc2cccnc2)c(Cl)c1	-67	0	0	0	0	0
CC(=O)c1ccc(OCC(O)CN2CCN(CC(O)COc3ccc(C(C)=O)cc3)CC2)cc1 (stereo unspecified)	0	0	0	0	0	0
Cc1n(N)c2ccccc2[n+]1CC(=O)c1ccccc1	-82	0	0	0	0	0
FC(F)(F)c1cnc(NNC(=S)Nc2ccccc2)c(Cl)c1	-92	-	0	0	0	-
COCCCn1c(SCc2nnc(-c3ccc(OC)c(OC)c3)o2)nc2ccccc2c1=O	0	0	0	0	0	0
CCc1nnc(NC(=O)CSc2nc3c([nH]c4ccccc43)c(=O)n2-c2cc(C)cc(C)c2)s1	-	0	0	0	0	-
CN(CCOc1ccccc1)CCOc1ccccc1	-87	0	0	0	0	0
Clc1ccc(-c2ccc(CN3CCCCC3)o2)cc1	-106.2	0	0	0	0	0
O=C(NCCCN1CCOCC1)c1sc2ccccc2c1Cl	0	0	0	11µM	0	0
Cc1ccnn1CC(=O)N/N=C/c1cn[nH]c1-c1ccccc1	0	0	0	0	0	0
NC(=O)C1CCN(C2=C(Cl)C(=O)c3ccccc3C2=O)CC1	-75	?	0	0	0	0
Cc1ccc(Nc2cc(C)c3ccc(O)cc3n2)cc1C	-56.6	0	0	0	0	0
Cc1onc(-c2ccccc2)c1C(=O)NC(=S)Nc1sc2c(c1C#N)CCC(C)C2 (stereo unspecified)	0	0	0	0	34.9	0
Cc1cccc(NC(=O)c2cnn3ccccc23)c1C	0	0[11.4 µM]	0	13µM	0	0
COc1ccccc1NC(=O)Nc1ccc(C(N)=O)cc1	0	0	0	0	0	0
O=C(NCCc1ccc(Cl)cc1)C1CCN(c2ncnc3c2nc2n3CCCCC2)CC1	-	0	?	-	0	-
CCOC(=O)Cc1csc(NC(=O)c2ccc(S(=O)(=O)N3CCCCC3)cc2)n1	0	0	0	0	36.1	0
Nc1ccc(Cl)c(S(=O)(=O)Nc2ccc(Cl)cc2)c1	0	0	0	0	0	0
O=C(/C=C/Nc1ccc(F)c(Cl)c1)c1ccccc1	0	0	0	0	0	0
CCOC(=O)C1=CN(Cc2cccc(F)c2)S(=O)(=O)NC1c1ccc2ccccc2c1 (stereo unspecified)	-59	0	0	0	0	0
O=C(NCCC1=CCCCC1)C(=O)NCC(c1ccco1)N1CCN(c2ccc(F)cc2)CC1 (stereo unspecified)	-66	0	0	0	0	0
O=C(COc1ccc(Cl)cc1Cl)NC(=S)Nc1ccccc1C(=O)O	-	-	-	-	-	0
SMILES	D3 antag	RGS4 inhibitor	PTHR1 ag	BRCA1 expr act	DRD3 agonist	B2AR arrestin
Cc1ccccc1CN1CCN(CCCc2ccccc2)C(CCO)C1 (stereo unspecified)	-78	0	0	0	0	0
COc1ccc(C(=O)NC(=S)NC(C)(C)C)cc1Br	0	?	0	11µM	0	0
O=C(/C=C/c1ccccc1)NNC1=NS(=O)(=O)c2ccccc21	0	0	0	0	0	0
COc1cc2[nH]c(C(=O)N3CCC(Cc4ccccc4)CC3)cc2c(OC)c1OC	0	0	0	0	0	0
O=S(=O)(NCC1CCCO1)c1cc(Cl)ccc1Cl (stereo unspecified)	0	0	0	0	0	0
COc1ccc(CCSc2n[nH]c(C(C)C)n2)cc1	-	-	-	0	-	-
Cc1cc(C(=O)N2CCN(Cc3ccc4c(c3)OCO4)CC2)cs1	-92	0	0	0	0	0
